Bioassay records deposited in PubChem by National Center for Advancing Translational Sciences (NCATS).
NPSR antagonist = qHTS Assay for Antagonists of the Neuropeptide S Receptor: cAMP Signal Transduction; Q6W5P4; CHO-NPSR cells, cAMP TR-FRET, antagonist mode; Potency, µM (highest dose often 38.3 µM), hits mostly inhibitors; actives 1% (n = 220,000); note: nearly all actives have a fitted effect of over 50% in size
Target sequence (Q6W5P4 whole entry, looked up): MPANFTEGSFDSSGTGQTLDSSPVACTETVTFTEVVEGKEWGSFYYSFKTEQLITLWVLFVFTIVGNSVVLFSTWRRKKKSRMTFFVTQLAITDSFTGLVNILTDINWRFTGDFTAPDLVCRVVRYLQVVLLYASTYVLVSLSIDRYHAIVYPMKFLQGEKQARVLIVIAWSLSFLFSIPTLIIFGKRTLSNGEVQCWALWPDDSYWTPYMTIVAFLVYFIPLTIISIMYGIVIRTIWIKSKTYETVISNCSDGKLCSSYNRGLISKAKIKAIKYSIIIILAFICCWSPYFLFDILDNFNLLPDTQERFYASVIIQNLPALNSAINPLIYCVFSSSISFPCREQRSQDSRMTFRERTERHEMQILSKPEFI
Tau fibril ThT = qHTS for Inhibitors of Tau Fibril Formation, Thioflavin T Binding. Potency, µM (highest dose often 57.4 µM), actives largely listed as inhibitors. recombinant tau K18 P301L, heparin-induced fibrillization, ThT fluorescence. actives 2.1% (n = 270,000). Microtubule-associated protein tau (Homo sapiens), P10636; note: nearly all actives have a fitted effect of over 55% in size
Target sequence (P10636 561-689 P618L limits assumed): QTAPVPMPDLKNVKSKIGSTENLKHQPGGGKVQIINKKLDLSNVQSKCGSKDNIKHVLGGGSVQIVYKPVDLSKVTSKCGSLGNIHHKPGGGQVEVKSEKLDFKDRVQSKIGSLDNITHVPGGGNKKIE
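ThT emission at 510 nm, taken 1 hr after adding 30 uM dye, quantifies aggregates formed when 20 uM heparin acts on human tau K18 P301L for 6 hr at 37 C.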
Tau fibril FP = qHTS for Inhibitors of Tau Fibril Formation, Fluorescence Polarization | Potency, µM (titrated, usually from 57.7 µM), usual class: inhibitors | AID 1468, 2008 | actives 0.39% (n = 280,000) | Microtubule-associated protein tau (Homo sapiens), P10636 | K18 P301L tau heparin fibrillization, Alexa594 FP, 6 h; note: nearly all actives have a fitted effect of over 55% in size
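Recombinant K18 P301L […], labeled with Alexa 594 at 0.24 uM over 15 uM unlabeled; heparin inducer 20 uM final; 37 C, 6 hr; FP endpoint.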
Tau fluor counter = Counterscreen qHTS for Inhibitors of Tau Fibril Formation, Fluorescence Polarization; actives 0.93% (n = 280,000); Potency, µM (top dose mostly 57.7 µM); tau K18 P301L (four-repeat tau fragment) Alexa594 fluorescence, heparin fibrillization; note: nearly all actives have a fitted effect of over 55% in size
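Human K18 P301L tau (15 uM unlabeled plus 0.24 uM Alexa 594-labeled, final) in 100 mM sodium acetate pH 7 was mixed with compound and 20 uM heparin and incubated 6 hr at 37 C.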
KinaseGlo FLuc = Counterscreen for Luciferase (Kinase-Glo TM) Inhibition; Luciferin 4-monooxygenase (Photuris pensylvanica), Q27757; actives 0.28% (n = 200,000); AID 1379, 2008; Kinase-Glo luciferase, ATP luminescence, 8 min; Potency, µM (top dose mostly 38.3 µM), hits mostly inhibitors; note: nearly all actives have a fitted effect of over 60% in size
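Luminescence was the read-out, taken after 8-minute incubation at ambient temperature. Luciferase turned over luciferin with 10 uM ATP in imidazole pH 7.2 buffer containing KCl, MgCl2, Tween 20 and BSA.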
Numbers stand for hits; 0 = inactive; ? = inconclusive; - = no result given; [ ] = another dose, or the depositor's remark. Sampled rows, rich in hits. Any-hit rate of the full collection: about 3.3%. Calls come from the whole dose curve; as a rule, active = well fitted curve in the direction sought with a large enough effect; inconclusive = small, poorly fitted or top-dose-only effect, or another doubt; inactive = no such curve, though single readings can be large; an effect the other way counts as inactive or inconclusive.

SMILES | NPSR antagonist | Tau fibril ThT | Tau fibril FP | Tau fluor counter | KinaseGlo FLuc
O=c1oc2cc(O)ccc2c2ccccc12 | 5.01µM | 0 | 0 | 0 | 0
[C-]#[N+]/C(C#N)=C\c1cc(C(C)(C)C)c(O)c(C(C)(C)C)c1 | - | 25µM | ? | ? | 0
COc1ccc(CCNC(=O)c2c([S-])n(-c3ccc(C)cc3)c3cccc[n+]23)cc1 | 0 | ? | 0 | 0 | -
Cc1ccc(N=Nc2ccc(C)cc2NC(=O)Nc2ccccc2F)cc1 | 0 | 1.3µM | 0 | ? | -
Cc1ccc(C(=O)Oc2csc(=S)n2C(=O)c2ccc(C)cc2)cc1 | 0 | 10µM | ? | 0 | 0
Cc1ccc(S(=O)(=O)c2nnn3c2nc(Nc2ccc(C(C)C)cc2)c2sccc23)cc1C | - | 0 | 13µM | ? | -
CCOC(=O)c1cc2c(ccn2C)n1CC(=O)N(C)C | 0 | 0 | 0 | 0 | 0
C=CC[n+]1c(-c2ccc(Cl)cc2Cl)csc1Nc1ccc(NC(C)=O)cc1 | 0 | ? | ? | 25µM[quencher] | 0
COc1cccc(/C=N/NC(=O)c2ccc3nc[nH]c3c2)c1O | 0 | ? | 0 | 0 | -
COc1ccccc1NC(=O)Nc1ccc(-n2ccc(C(F)(F)F)n2)cc1 | ? | ? | ? | 14µM[quencher] | -
CCOC(=O)C1CCN(c2cc3c(cc2NC(=O)c2ccc(OC)c(OC)c2)n(C)c(=O)n3C)CC1 | - | 0 | 0 | 0 | -
CC(=O)N1C(=O)C2(C(C#N)=C(N)Oc3c2c(C)nn3-c2ccccc2)c2ccccc21 (stereo unspecified) | 0 | 28µM | ? | ? | 0
CC[C@H]1C(c2cccc(C)c2)=NN(c2ccccc2)[C@@H]1CO | - | ? | ? | 31.6µM[quencher] | 0
CCN(CCNC(=O)c1ccc(CSc2nc3ccncc3[nH]2)cc1)c1ccccc1 | 0 | ? | 0 | 25µM[quencher] | 0
COc1cc(-c2nc3sccn3c2Nc2c(C)cccc2C)ccc1O | - | 16µM | 22µM | ? | -
Cc1nnc2c3ccccc3nc(Nc3cccc(O)c3)n12 | - | 0 | 0 | 0 | -
CC(=O)OC[C@@H]1O[C@@H](O/N=C2/C[C@@H](O)[C@@H](O)[C@@H]3[C@H]4C(=O)N(c5ccc(F)cc5F)C(=O)[C@@H]4CC[C@@H]23)[C@H](OC(C)=O)[C@H](OC(C)=O)[C@@H]1OC(C)=O | - | 0[11.5 µM] | 0[11.6 µM] | 0[11.6 µM] | -
CC(C)(C)N=C1C([N+](=O)[O-])=CC=C2C1=NC1(CCCCC1)N2O | 0 | 0 | 0 | 0 | ?
CCOC(=O)c1cccc(NC(=O)N2CC=C(c3c[nH]c4ccccc34)CC2)c1 | - | ? | 0 | 13µM[quencher] | -
Cc1ccc(NS(=O)(=O)c2cccc(C(=O)NCC(c3cccs3)N(C)C)c2)cc1 (stereo unspecified) | 0 | 0 | 0 | 0 | 0
COc1ccc(NC(=S)Nc2ccc(C)c(S(=O)(=O)N3CCCCC3)c2)cc1 | 0 | 0 | ? | 32µM[quencher] | 0
COC(=O)N1CC=CC1(C)C(=O)NCc1ccc(C)o1 (stereo unspecified) | - | 22.4µM | ? | 0 | 0
CC(=O)[C@@H]1[C@@H]2C(=O)N(C3CCCCC3)C(=O)[C@@H]2C2c3ccccc3C=CN21 (stereo partly specified) | 0 | ? | 0 | 0 | 0
COc1ccc(/C=C2/SC(c3ccc(C)cc3)=NC2=O)cc1OC | 0 | 14.1µM | ? | ? | 0
COC(=O)c1ccc2c(c1)SC1=C(CCCC1=O)N2 | 0 | 13µM | 0 | 0 | 0
SMILES | NPSR antagonist | Tau fibril ThT | Tau fibril FP | Tau fluor counter | KinaseGlo FLuc
CC(=O)N1CCc2cc(S(=O)(=O)NC(Cc3ccccc3)C(=O)Nc3ccc(Cl)cc3)ccc21 (stereo unspecified) | - | 0 | 0 | 0 | -
Cc1c(-c2ccccc2)c(=O)oc2c(CN3CCOCC3)c(O)ccc12 | - | 0 | 0 | 0 | -
CN1C(=O)/C(=C/c2cn(CC(=O)NCc3ccco3)c3ccccc23)NC1=S | 0 | 13µM | ? | ? | 0
COC(=O)C(NS(=O)(=O)c1ccc(C)cc1)c1ccccc1 (stereo unspecified) | 0 | 0 | 0 | 0 | 0
CCCc1ccc(-c2c(C)sc(N)c2C#N)cc1 | ? | ? | ? | 16µM[quencher] | 0
O=C1NC(=O)C(c2ccccc2[N+](=O)[O-])=C1Nc1ccc(O)c(Cl)c1 | 0 | 7.94µM | ? | ? | 0
COc1ccccc1NC(=O)C1=C(C)NC(SCC(=O)c2ccccc2)=C(C#N)C1c1ccco1 (stereo unspecified) | 0 | ? | 0 | 0 | 0
CCCCN1C(=O)c2[nH]nc(-c3ccccc3O)c2C1c1ccc(C(C)(C)C)cc1 (stereo unspecified) | - | ? | 0 | ? | -
CCc1cnc2c(c1SCC(=O)Nc1ccc(C(=O)OC)cc1)c(=O)n(C)c(=O)n2C | - | 0 | 0 | 0 | -
Cc1cc(Nc2ccc(Cl)cc2)nc(NCc2ccccc2)n1 | 0 | 0 | ? | 17.8µM[quencher] | 0
CCc1ccc(-n2nc(CO)c(C(=O)NCc3cccnc3)n2)cc1 | - | 0 | 0 | 0 | -
CC(C)c1ccc(NS(=O)(=O)c2ccc3nc(-c4ccccc4)[nH]c3c2)cc1 | - | ? | 10µM | ? | -
CCOc1ccc(C(=O)NCCc2sc(-c3ccc(F)cc3)nc2C)cc1 | - | ? | 0 | 0 | -
COc1ccc(OC)c(CCNc2nc3ccccc3c3nc(-c4cccnc4)nn23)c1 | - | 0 | 0 | 0 | -
COc1cc(/C=C2/C(=O)NN(c3ccc(Cl)cc3)C2=O)ccc1OC(=O)c1ccco1 | 0 | 14µM | 0 | ? | 0
O=C1[C@H]2[C@H]3[C@H](O)[C@H](O)C/C(=N/OC[C@@H](O)COCc4ccco4)[C@H]3CC[C@@H]2C(=O)N1Cc1ccccc1 | - | 0[11.5 µM] | 0[11.6 µM] | 0[11.6 µM] | -
CCOC(=O)c1cccc(NC(=O)CCCn2nc(C)c3c(C)n(-c4ccccc4)nc3c2=O)c1 | - | 0 | 0 | 0 | -
Cc1nnc(N/N=C\c2ccc(-c3ccccc3[N+](=O)[O-])o2)n1N | 0 | 10µM | ? | ? | 0
Cc1ccc(OC(=O)c2cc(-c3ccc4c(c3)OCCO4)on2)cc1C | - | ? | 0 | 0 | -
COC/C=C/C1=CC2=CC(=O)C(C)(OC(=O)c3cnc4ccccc4n3)C(=O)C2=CN1Cc1ccccc1 (stereo unspecified) | 0 | 10µM | ? | ? | 0[7.66 µM]
Cc1ccc(-c2onc(C)c2C)cc1S(=O)(=O)N1CCC(C)CC1 | - | 0 | 0 | 0 | -
Cc1cccc(NC(=O)CN(C)S(=O)(=O)c2ccc3c(c2)c(=O)n(C)c(=O)n3C)c1 | - | 0 | 0 | 0 | -
COCCN=c1scc(-c2cc(OC)c(OC)c(OC)c2)n1/N=C/c1c(C)[nH]c2ccccc12 | 0 | ? | 0 | 7.9µM[quencher] | 0
CCOc1ccccc1NC(=O)c1nn(C)c2c1CSc1ccccc1-2 | - | ? | 0 | 11µM[quencher] | -
COc1ccc(C(C(=O)NCc2ccccc2)N(C(=O)Cn2nnc3ccccc32)c2ccc(OC)cc2)cc1 (stereo unspecified) | - | 0 | 0 | 0 | -
SMILES | NPSR antagonist | Tau fibril ThT | Tau fibril FP | Tau fluor counter | KinaseGlo FLuc
O=C(CSc1nnc(-c2cccnc2)o1)c1cc2ccccc2oc1=O | ? | ? | 0 | 0 | 0
CCOc1cc(CNc2ccccc2)cc(Br)c1OCc1ccc(F)cc1 | ? | 0 | 0 | ? | 0
O=c1oc2cc(O)ccc2c2oc3cc(O)ccc3c12 | 0 | ? | 0 | 25.1µM[quencher] | 0
COC(=O)c1c(-c2cccs2)csc1NC(=O)c1ccc(C(C)(C)C)cc1 | - | 25µM | 22µM | 0 | -
Oc1ccc(/C=N/N=C(c2ccccc2)c2ccccc2)c(O)c1O | 0 | 8.91µM | ? | 12.6µM[quencher] | 0
COc1ccc(C(=O)N2CCC3(CC2)CCN(c2cccc(-c4ccccc4)c2)CC3)cc1 | - | - | - | - | 0
